How the values were obtained:
Test in all cases: PBM binding z-score (relative to random genomic background probes); higher = stronger binding; sequences stand for … in GC…GCGATTGACAGCGTAGAATGAAGG
[1] = tested on: FXR:RXRa (NR concentration 270 nM, RXRa partner concentration 90 nM)
Procedure, shortened: (§1)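 For binding z-scores, the reference was random background probes on custom Agilent 4×180K protein-binding microarrays. These arrays were incubated 1 h with ligand-free nuclear receptor dimers in PBS pH 7.4, 2% milk, 0.02% Triton X-100, 1 mM DTT, 0.2 mg/mL BSA and 0.4 mg/ml salmon testes DNA. Fluorescence was scanned after antibody detection of each partner (one per run) and regression-normalized.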

[2] = tested on: LXRa:RXRa (NR concentration 270 nM, RXRa partner concentration 90 nM)
Procedure, shortened: as §1

[3] = tested on: LXRa homodimer (NR concentration 270 nM)
Procedure, shortened: as §1

[4] = tested on: LXRb:RXRa (NR concentration 270 nM, RXRa partner concentration 90 nM)
Procedure, shortened: as §1

[5] = tested on: LXRb homodimer (NR concentration 270 nM)
Procedure, shortened: as §1

[6] = tested on: PPARa:RXRa (NR concentration 270 nM, RXRa partner concentration 90 nM)
Procedure, shortened: as §1

[7] = tested on: PPARg:RXRa (NR concentration 180 nM, RXRa partner concentration 90 nM)
Procedure, shortened: as §1

[8] = tested on: PPARg:RXRa 270nM:90nM, anti-RXR (NR concentration 270 nM, RXRa partner concentration 90 nM)
Procedure, shortened: as §1

[9] = tested on: PPARg:RXRa 30nM:10nM, anti-RXR (NR concentration 30 nM, RXRa partner concentration 10 nM)
Procedure, shortened: as §1

[10] = tested on: PPARg:RXRa 90nM:30nM, anti-RXR (NR concentration 90 nM, RXRa partner concentration 30 nM)
Procedure, shortened: as §1

[11] = tested on: PPARg:RXRa DBDmut IVT, anti-RXR (DBD mutation: RXRa K156A/R161A, NR concentration 270 nM, RXRa partner concentration 90 nM)
Procedure, shortened: as §1

[12] = tested on: PPARg:RXRa IVT, anti-PPARg (NR concentration 270 nM, RXRa partner concentration 90 nM)
Procedure, shortened: as §1

[13] = tested on: PPARg DBDmut:RXRa IVT, anti-PPARg (DBD mutation: PPARg1 K132A/R137A, NR concentration 270 nM, RXRa partner concentration 90 nM)
Procedure, shortened: as §1

[14] = tested on: PPARg DBDmut IVT, anti-PPARg (DBD mutation: PPARg1 K132A/R137A, NR concentration 270 nM)
Procedure, shortened: as §1

[15] = tested on: PPARg homodimer (NR concentration 180 nM)
Procedure, shortened: as §1

[16] = tested on: PXR:RXRa (NR concentration 270 nM, RXRa partner concentration 90 nM)
Procedure, shortened: as §1

[17] = tested on: PXR homodimer (NR concentration 270 nM)
Procedure, shortened: as §1

[18] = tested on: RARa:RXR (NR concentration 270 nM, RXRa partner concentration 90 nM)
Procedure, shortened: as §1

[19] = tested on: RARa homodimer (NR concentration 270 nM)
Procedure, shortened: as §1

[20] = tested on: RARb:RXRa (NR concentration 270 nM, RXRa partner concentration 90 nM)
Procedure, shortened: as §1

Q: Which PBM binding z-score [1] does the source give for CCGACTGGGGCAAGGTTACCAAAACGCACAGCCA here?
A: 0.221

Q: What about the PBM binding z-score [2] of the same sequence?
A: 0.494

Q: What about the PBM binding z-score [3] of the same sequence?
A: -0.00504

Q: And the PBM binding z-score [4]?
A: 0.617

Q: And the PBM binding z-score [5]?
A: -1.39

Q: And the PBM binding z-score [6]?
A: 2.07

Q: What about the PBM binding z-score [7] of the same sequence?
A: 2.78

Q: What about the PBM binding z-score [8] of the same sequence?
A: 3.62

Q: What about the PBM binding z-score [9] of the same sequence?
A: 1.01

Q: What about the PBM binding z-score [10] of the same sequence?
A: 2.6

Q: What about the PBM binding z-score [11] of the same sequence?
A: 3.12

Q: And the PBM binding z-score [12]?
A: 3.53

Q: What about the PBM binding z-score [13] of the same sequence?
A: -0.395

Q: And the PBM binding z-score [14]?
A: -0.973

Q: What about the PBM binding z-score [15] of the same sequence?
A: 0.0774

Q: What about the PBM binding z-score [16] of the same sequence?
A: 0.341

Q: And the PBM binding z-score [17]?
A: -0.627

Q: And the PBM binding z-score [18]?
A: 1.09

Q: What about the PBM binding z-score [19] of the same sequence?
A: -0.287

Q: And the PBM binding z-score [20]?
A: 1.73

Q: What does the source list for TGAATGAGGTTAAAGATCACGGAACGTGGCGTCG?
A: PBM binding z-score [1]: 3.68; PBM binding z-score [2]: 2.87; PBM binding z-score [3]: -0.664; PBM binding z-score [4]: 2.2; PBM binding z-score [5]: 0.233; PBM binding z-score [6]: 5.33; PBM binding z-score [7]: 7.54; PBM binding z-score [8]: 7.16; PBM binding z-score [9]: 6.14; PBM binding z-score [10]: 7.59; PBM binding z-score [11]: 2.31; PBM binding z-score [12]: 3.53; PBM binding z-score [13]: 0.896; PBM binding z-score [14]: 0.358; PBM binding z-score [15]: 0.7; PBM binding z-score [16]: 2.94; PBM binding z-score [17]: -0.299; PBM binding z-score [18]: 4.67; PBM binding z-score [19]: 0.0716; PBM binding z-score [20]: 2.18

Q: CGTCACAGTTCAACTAAGGTAACGTAAAGCACGC was tested. Which PBM binding z-score [1] did it give?
A: 3.5

Q: And the PBM binding z-score [2]?
A: 3.37

Q: What about the PBM binding z-score [3] of the same sequence?
A: 1.17

Q: What about the PBM binding z-score [4] of the same sequence?
A: 2.07

Q: And the PBM binding z-score [5]?
A: 0.36

Q: What about the PBM binding z-score [6] of the same sequence?
A: 3.14

Q: And the PBM binding z-score [7]?
A: 1.61

Q: And the PBM binding z-score [8]?
A: 1.49

Q: And the PBM binding z-score [9]?
A: 0.576

Q: And the PBM binding z-score [10]?
A: 0.859

Q: What about the PBM binding z-score [11] of the same sequence?
A: 0.343

Q: What about the PBM binding z-score [12] of the same sequence?
A: 1.09

Q: And the PBM binding z-score [13]?
A: 0.467

Q: What about the PBM binding z-score [14] of the same sequence?
A: 1.1

Q: And the PBM binding z-score [15]?
A: 1.58

Q: What about the PBM binding z-score [16] of the same sequence?
A: 3.88

Q: And the PBM binding z-score [17]?
A: 1.47

Q: What about the PBM binding z-score [18] of the same sequence?
A: 2.28

Q: And the PBM binding z-score [19]?
A: 0.677

Q: What about the PBM binding z-score [20] of the same sequence?
A: 3.1

Q: Which results are given for CGTTAAAGTTCAAGGTAACGTAACAGAAAGCAGC?
A: PBM binding z-score [1]: 6.06; PBM binding z-score [2]: 5.3; PBM binding z-score [3]: 2.94; PBM binding z-score [4]: 3.2; PBM binding z-score [5]: 1.15; PBM binding z-score [6]: 4.56; PBM binding z-score [7]: 3.3; PBM binding z-score [8]: 4.01; PBM binding z-score [9]: 1.81; PBM binding z-score [10]: 3.27; PBM binding z-score [11]: 0.894; PBM binding z-score [12]: 2.08; PBM binding z-score [13]: 0.767; PBM binding z-score [14]: 0.8; PBM binding z-score [15]: 1.94; PBM binding z-score [16]: 3.79; PBM binding z-score [17]: 2.16; PBM binding z-score [18]: 2.94; PBM binding z-score [19]: 2.05; PBM binding z-score [20]: 4.96

Q: Which PBM binding z-score [1] does the source give for CAAACTAGGTCAAGGACAGTGAATCTCCGCACGC here?
A: 3.5

Q: What about the PBM binding z-score [2] of the same sequence?
A: 2.6

Q: And the PBM binding z-score [3]?
A: 0.383

Q: And the PBM binding z-score [4]?
A: 1.84

Q: And the PBM binding z-score [5]?
A: 0.431

Q: What about the PBM binding z-score [6] of the same sequence?
A: 4.98

Q: And the PBM binding z-score [7]?
A: 7.68

Q: What about the PBM binding z-score [8] of the same sequence?
A: 6.71

Q: What about the PBM binding z-score [9] of the same sequence?
A: 4.3

Q: And the PBM binding z-score [10]?
A: 6.04

Q: What about the PBM binding z-score [11] of the same sequence?
A: 8.06

Q: And the PBM binding z-score [12]?
A: 8.33

Q: And the PBM binding z-score [13]?
A: 5.83

Q: And the PBM binding z-score [14]?
A: 2.41

Q: And the PBM binding z-score [15]?
A: 2.39

Q: And the PBM binding z-score [16]?
A: 1.42

Q: What about the PBM binding z-score [17] of the same sequence?
A: 0.22

Q: What about the PBM binding z-score [18] of the same sequence?
A: 2.41

Q: What about the PBM binding z-score [19] of the same sequence?
A: 1.49

Q: And the PBM binding z-score [20]?
A: 4.06

Q: What does the source list for CTCTAAAGGTCGGTTGAGGTGAGTATACGGATAA?
A: PBM binding z-score [1]: 2.41; PBM binding z-score [2]: 2.21; PBM binding z-score [3]: 0.211; PBM binding z-score [4]: 1.61; PBM binding z-score [5]: 0.152; PBM binding z-score [6]: 2.87; PBM binding z-score [7]: 0.622; PBM binding z-score [8]: 1.44; PBM binding z-score [9]: 0.122; PBM binding z-score [10]: 0.958; PBM binding z-score [11]: 0.506; PBM binding z-score [12]: 1.04; PBM binding z-score [13]: 0.0568; PBM binding z-score [14]: 0.0389; PBM binding z-score [15]: 1.04; PBM binding z-score [16]: 3.48; PBM binding z-score [17]: 0.187; PBM binding z-score [18]: 2.31; PBM binding z-score [19]: -0.146; PBM binding z-score [20]: 3.31

Q: With AATACAGGGTCACTATGCCAGAGTAGGTACGAAT as the sequence, how does the PBM binding z-score [1] read?
A: 5.56

Q: And the PBM binding z-score [2]?
A: 4.68

Q: And the PBM binding z-score [3]?
A: 1.16

Q: What about the PBM binding z-score [4] of the same sequence?
A: 3.79

Q: And the PBM binding z-score [5]?
A: 1.06

Q: What about the PBM binding z-score [6] of the same sequence?
A: 5.44

Q: And the PBM binding z-score [7]?
A: 6.37

Q: What about the PBM binding z-score [8] of the same sequence?
A: 4.87

Q: And the PBM binding z-score [9]?
A: 2.05

Q: What about the PBM binding z-score [10] of the same sequence?
A: 3.73

Q: What about the PBM binding z-score [11] of the same sequence?
A: 3.26

Q: What about the PBM binding z-score [12] of the same sequence?
A: 4.74

Q: And the PBM binding z-score [13]?
A: 1.77

Q: What about the PBM binding z-score [14] of the same sequence?
A: 1.8

Q: What about the PBM binding z-score [15] of the same sequence?
A: 1.62

Q: What about the PBM binding z-score [16] of the same sequence?
A: 2.9

Q: And the PBM binding z-score [17]?
A: 0.523

Q: What about the PBM binding z-score [18] of the same sequence?
A: 3.67

Q: What about the PBM binding z-score [19] of the same sequence?
A: 1.11

Q: What about the PBM binding z-score [20] of the same sequence?
A: 4.01

Source: the supplement of paper PMC6555819
